In PubChem BioAssay (NCI):
Compounds without any hit were thinned out: in the full panel of roughly 83,000, 20% have a hit.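 Growth was measured after 48 h exposure to one concentration of compound in 96-well plates. Values under 10 count as active.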 Unmarked numbers belong to inactive results. Activity calls are given as the source filed them.

Key:
Test in all cases: NCI-60 one-dose screen, 48 h (100 = growth as untreated, 0 = no growth, -100 = all killed)
Conditions in all cases: 10 µM unless noted
NCI-H23 lung = test system: NCI-H23 lung
NCI-H226 lung = test system: NCI-H226 lung
NCI-H322M lung = test system: NCI-H322M lung
HOP-62 NSCLC = test system: HOP-62 NSCLC
NCI-H460 lung = test system: NCI-H460 lung
HOP-92 NSCLC = test system: HOP-92 NSCLC
NCI-H522 lung = test system: NCI-H522 lung
A549/ATCC NSCLC = test system: A549/ATCC NSCLC
786-0 renal = test system: 786-0 renal
COLO 205 colon = test system: COLO 205 colon
DU-145 prostate = test system: DU-145 prostate
K-562 leukemia = test system: K-562 leukemia
MALME-3M melanoma = test system: MALME-3M melanoma
MDA-MB-231 breast = test system: MDA-MB-231 breast
RXF 393 renal = test system: RXF 393 renal
SF-268 CNS = test system: SF-268 CNS
SF-295 CNS = test system: SF-295 CNS
SF-539 CNS = test system: SF-539 CNS
UACC-257 melanoma = test system: UACC-257 melanoma
M14 melanoma = test system: M14 melanoma

Compound | growth (NCI-H23 lung) | growth (NCI-H226 lung) | growth (NCI-H322M lung) | growth (HOP-62 NSCLC) | growth (NCI-H460 lung) | growth (HOP-92 NSCLC) | growth (NCI-H522 lung) | growth (A549/ATCC NSCLC) | growth (786-0 renal) | growth (COLO 205 colon) | growth (DU-145 prostate) | growth (K-562 leukemia) | growth (MALME-3M melanoma) | growth (MDA-MB-231 breast) | growth (RXF 393 renal) | growth (SF-268 CNS) | growth (SF-295 CNS) | growth (SF-539 CNS) | growth (UACC-257 melanoma) | growth (M14 melanoma)
COCCn1cc(-c2csc(-c3c[nH]c4ccccc34)n2)c2cccnc21 | 42.2% | 60.9% | 61% | 38.2% | 18.8% | 55.5% | -33.6% (active) | 25% | 43.5% | -8.68% (active) | 62.3% | 18.1% | 52.3% | 35% | 72.2% | 50.1% | 25.8% | 43.5% | 45.9% | 18.6%
COc1ccc(/C=C(/C(=O)N2CCNCC2)c2cc(OC)c(OC)c(OC)c2)cc1O | 49.9% | 88.7% | 50% | 56.4% | 37.6% | 48.7% | 0.313% (active) | 41.6% | 95.5% | 25.9% | 27% | 22% | 46.6% | 58.2% | 7.47% (active) | 49.5% | 66.3% | 6.82% (active) | 27% | 38%
CCCCCc1ccc(S(=O)(=O)Nc2ccc3nc(N)oc3c2)cc1 | 40.2% | 46.3% | 96.9% | 78.5% | 60.8% | 19.5% | 43.7% | 53.2% | 72.4% | 72.4% | 74.2% | 27.9% | 89.8% | 64.3% | 77.4% | 51.1% | 30.8% | 71.3% | 34.4% | 73.1%
CCOC(=O)/C=C1\S/C(=N\Nc2cc(=O)[nH]c3ccc(Br)cc23)N(c2ccccc2)C1=O | 88.1% | 84.1% | 90.5% | 91.2% | 95.9% | 81.5% | 31.4% | 103% | 86% | 46.6% | 85.2% | 13.4% | 82% | 86.2% | 35.2% | 85.6% | 100% | 80.8% | 89.9% | 89.5%
CSc1nc2ccc(C)cc2cc1/C=C1/C=C(c2ccccc2)NC1=O | 75.2% | 69.4% | 65.8% | 72.8% | 19.2% | 36.4% | 67.6% | 47.2% | 2.66% (active) | 69.8% | 47.4% | 41.3% | 40.4% | 38.5% | 79.1% | 66.3% | 36.7% | 39.5% | 80% | 64.1%
COc1ccc(C/C(C)=C(\c2ccc(Cl)cc2)c2ccc(OCCCN(C)C)cc2)cc1 | 88.1% | 108% | 90.1% | 92.9% | 56.6% | 52.9% | 89.1% | 68.7% | 76.1% | -66.7% (active) | 102% | -7.99% (active) | 80% | 83.3% | 72.4% | 88.6% | 105% | 84.7% | 91.5% | 48.7%
Nc1ncnc2c1N=C(c1ccc(F)cc1)CC(c1cccc(Nc3ccnc4cc(Cl)ccc34)c1)N2 (stereo not given) | 77.9% | 91.5% | 89.6% | 73.5% | 81.3% | 67.8% | 99.7% | 83.5% | 61.9% | 49.8% | 85.9% | 26.7% | 91.1% | 75.2% | 39.1% | 62% | 72.1% | 80.6% | 106% | 72.1%
O=C1Nc2ccccc2/C1=N/N1C(=O)CN(CCCl)C1=O | 100% | 95.1% | 101% | 97.5% | 102% | 110% | 89.7% | 104% | 101% | 112% | 119% | 97.5% | 107% | 117% | 115% | 102% | 99.6% | 105% | 96.6% | 107%
O=S(O)c1cc(Cl)cc(Cl)c1OCc1ccccc1 | 101% | 94.5% | 95.9% | 101% | 101% | 87.6% | 96.2% | 90.2% | 102% | 105% | 109% | 106% | 99.8% | 107% | 97.3% | 101% | 108% | 103% | 90.8% | 101%
O=c1cc(-c2ccccc2)nc(SCc2nc3cc(Cl)c(Cl)cc3[nH]2)[nH]1 | 90.9% | 101% | 90.7% | 93.2% | 111% | 104% | 85.3% | 114% | 96.7% | 108% | 106% | 88.8% | 103% | 102% | 107% | 101% | 102% | 94.3% | 103% | 104%
CCOC(=O)c1cnn(CC(C)O)c1NC(=O)NCc1cccc(F)c1 (stereo not given) | 97.5% | 103% | 97.7% | 100% | 105% | 68% | 66% | 100% | 95.1% | 118% | 96.7% | 81.1% | 99.2% | 106% | 111% | 101% | 99.9% | 98.2% | 99.7% | 83.2%
Cc1cccc(NC(=O)Cn2cc(CN3CCN(c4ccnc5cc(Cl)ccc45)CC3)nn2)c1 | 89.4% | 75.5% | 93.1% | 80.1% | 94% | 56.3% | 80.3% | 94.1% | 101% | 98.6% | 106% | 71.6% | 92.5% | 78.2% | 90.7% | 81.8% | 93.7% | 93.4% | 105% | 92.5%
Cc1c(C(C)(C)O)cn2ncnc(Oc3ccc(NC(=O)Nc4ccc(Cl)c(C(F)(F)F)c4)c(F)c3)c12 | 30.6% | 62.6% | 92.1% | 101% | 25.9% | 36.4% | 39.9% | 41.2% | 64.8% | 72.8% | 80.6% | 25.4% | 91.4% | 73.3% | 72.4% | 63.6% | 36.4% | 41% | 80% | 55.1%
O=C(Nc1cc(Cl)cc(Cl)c1)Oc1c(Cl)c(Cl)c(Cl)c(Cl)c1Cl | 57% | 72.5% | 99.2% | 94.4% | 72.6% | -18.7% (active) | 38.9% | 71.2% | 81.1% | 80.7% | 83.7% | 41.4% | 80.6% | 77.8% | 79.7% | 77.3% | 59.8% | 76.8% | 83.7% | 87.3%
CCOC(=O)c1nnn(Cc2cc(=O)oc3ccc(O)cc23)c1C | 101% | 99.6% | 105% | 102% | 99.3% | 103% | 97.1% | 98.6% | 103% | 105% | 115% | 103% | 103% | 105% | 113% | 108% | 97.7% | 102% | 105% | 100%
